The supplement of paper PMC4709259
Structures can show the parent of a compound that is named as a salt. ± gives the standard deviation.

Tests used:
Jurkat [1] = assay: mean cell size (FSC-A) relative to DMSO control (fraction of control); higher = larger cells; conditions: 48 h
Method in brief: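 Jurkat cells seeded at 600 cells/µl were incubated 1 h, then exposed for 48h to the Enzo Screen-Well FDA Approved Drug Library v2.0 at 25µM in 0.9% (v/v) final DMSO. Drugs that cut counts below 20% of controls were diluted 10-fold and retested, down to 25nM. Cell count and mean cell size (forward scatter area) were read on an Accuri C6 flow cytometer, relative to solvent-only controls. Plates held 6-12 controls; values are means of 3 biological replicates.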

Jurkat [2] = assay: cell count relative to DMSO control (fraction of control); higher = more cells (less growth inhibition); conditions: 48 h

## Cc1nnc(C(=O)NC(C)(C)c2nc(C(=O)NCc3ccc(F)cc3)c(O)c(=O)n2C)o1 [Raltegravir] (concentration: 25 µM)
Jurkat [1]
  mean cell size: 0.9483 ± 0.0067
Jurkat [2]
  cell count: 0.569 ± 0.11

## Nc1nc(Cl)nc2c1ncn2[C@H]1C[C@H](O)[C@@H](CO)O1 [Cladribine] (concentration: 250 nM)
Jurkat [1]
  mean cell size: 1.17 ± 0.034
Jurkat [2]
  cell count: 0.268 ± 0.024

## CC[C@@H](CO)NCCN[C@@H](CC)CO [Ethambutol Dihydrochloride] (concentration: 25 µM)
Jurkat [1]
  mean cell size: 1.02 ± 0.064
Jurkat [2]
  cell count: 0.721 ± 0.18

## CC(=O)CCCCn1c(=O)c2c(ncn2C)n(C)c1=O [Pentoxifylline] (concentration: 25 µM)
Jurkat [1]
  mean cell size: 0.977 ± 0.028
Jurkat [2]
  cell count: 1.09 ± 0.12

## CCN(CC)CCOc1ccc(C(=C(Cl)c2ccccc2)c2ccccc2)cc1 [Clomiphene Citrate] (concentration: 25 µM)
Jurkat [1]
  mean cell size: 0.897 ± 0.013
Jurkat [2]
  cell count: 0.793 ± 0.056

## C[C@@H]1C[C@H]2[C@@H]3CCC4=CC(=O)C=C[C@]4(C)[C@@]3(F)[C@@H](O)C[C@]2(C)[C@H]1C(=O)CO [Desoximetasone] (concentration: 25 µM)
Jurkat [1]
  mean cell size: 0.949 ± 0.035
Jurkat [2]
  cell count: 0.764 ± 0.02

## CC1COc2c(N3CCN(C)CC3)c(F)cc3c(=O)c(C(=O)O)cn1c23 (stereo unspecified) [Ofloxacin] (concentration: 25 µM)
Jurkat [1]
  mean cell size: 0.928 ± 0.011
Jurkat [2]
  cell count: 0.989 ± 0.073

## CNCCCC12CCC(c3ccccc31)c1ccccc12 [Maprotiline·HCl] (concentration: 2.5 µM)
Jurkat [1]
  mean cell size: 0.991 ± 0.018
Jurkat [2]
  cell count: 0.788 ± 0.053

## Clc1ccc(COC(Cn2ccnc2)c2ccc(Cl)cc2Cl)cc1 (stereo unspecified) [Econazole Nitrate] (concentration: 25 µM)
Jurkat [1]
  mean cell size: 0.959 ± 0.03
Jurkat [2]
  cell count: 0.774 ± 0.096

## COc1ccc(-c2ccc3cc(C(=O)O)ccc3c2)cc1C12CC3CC(CC(C3)C1)C2 [Adapalene] (concentration: 2.5 µM)
Jurkat [1]
  mean cell size: 1.1 ± 0.1
Jurkat [2]
  cell count: 0.269 ± 0.081

## CO[C@H]1/C=C/O[C@@]2(C)Oc3c(C)c(O)c4c(O)c(c(/C=N/N5CCN(C6CCCC6)CC5)c(O)c4c3C2=O)NC(=O)/C(C)=C\C=C\[C@H](C)[C@H](O)[C@@H](C)[C@@H](O)[C@@H](C)[C@H](OC(C)=O)[C@@H]1C [Rifapentine] (concentration: 25 µM)
Jurkat [1]
  mean cell size: 0.887 ± 0.025
Jurkat [2]
  cell count: 0.275 ± 0.088

## CC(=O)CC(c1ccccc1)c1c(O)c2ccccc2oc1=O (stereo unspecified) [Warfarin·Na] (concentration: 25 µM)
Jurkat [1]
  mean cell size: 1.04 ± 0.051
Jurkat [2]
  cell count: 0.708 ± 0.045

## CN(C)CCC[C@@]1(c2ccc(F)cc2)OCc2cc(C#N)ccc21 [Escitalopram] (concentration: 25 µM)
Jurkat [1]
  mean cell size: 1.06 ± 0.039
Jurkat [2]
  cell count: 0.382 ± 0.085

## CCCNC(C)C(=O)Nc1c(C)csc1C(=O)OC (stereo unspecified) [Articaine·HCl] (concentration: 25 µM)
Jurkat [1]
  mean cell size: 0.96 ± 0.028
Jurkat [2]
  cell count: 0.738 ± 0.059

## CNS(=O)(=O)Cc1ccc2[nH]cc(CCN(C)C)c2c1 [Sumatriptan Succinate] (concentration: 25 µM)
Jurkat [1]
  mean cell size: 0.955 ± 0.031
Jurkat [2]
  cell count: 0.738 ± 0.1

## COc1cc2c(cc1OC)C(=O)C(CC1CCN(Cc3ccccc3)CC1)C2 (stereo unspecified) [Donepezil·HCl] (concentration: 25 µM)
Jurkat [1]
  mean cell size: 1.032 ± 0.0096
Jurkat [2]
  cell count: 0.487 ± 0.13

## C[C@@](Cc1ccc(O)c(O)c1)(NN)C(=O)O [Carbidopa] (concentration: 25 µM)
Jurkat [1]
  mean cell size: 0.939 ± 0.027
Jurkat [2]
  cell count: 0.439 ± 0.09

## NC(=O)c1cn(Cc2c(F)cccc2F)nn1 [Rufinamide] (concentration: 25 µM)
Jurkat [1]
  mean cell size: 0.968 ± 0.042
Jurkat [2]
  cell count: 0.803 ± 0.055

## C#C[C@]1(O)CC[C@H]2[C@@H]3CCc4cc(OC)ccc4[C@H]3CC[C@@]21C [Mestranol] (concentration: 25 µM)
Jurkat [1]
  mean cell size: 1.01 ± 0.022
Jurkat [2]
  cell count: 0.91 ± 0.12

## CC(=O)OCC(=O)[C@@]12OC(C)(C)O[C@@H]1C[C@H]1[C@@H]3C[C@H](F)C4=CC(=O)C=C[C@]4(C)[C@@]3(F)[C@@H](O)C[C@@]12C [Fluocinonide] (concentration: 25 µM)
Jurkat [1]
  mean cell size: 0.944 ± 0.027
Jurkat [2]
  cell count: 0.551 ± 0.03

## C[C@@H]1O[C@@H]1P(=O)(O)O [Fosfomycin Calcium] (concentration: 25 µM)
Jurkat [1]
  mean cell size: 0.916 ± 0.036
Jurkat [2]
  cell count: 0.474 ± 0.19

## CCNC(=O)CCC/C=C\C[C@@H]1[C@@H](/C=C/[C@@H](O)CCc2ccccc2)[C@H](O)C[C@@H]1O [Bimatoprost] (concentration: 25 µM)
Jurkat [1]
  mean cell size: 0.87 ± 0.025
Jurkat [2]
  cell count: 0.307 ± 0.091
